This passage reports outcome results from PubChem BioAssay AID492998 (Southern Research Specialized Biocontainment Screening …, 2010).

Among all 2,300 compounds or so, about 550 (24%) were called active. How the calls were made is not given here. These entries were drawn from the full list. Results with a measured potency or affinity are listed apart.

This assay in a line: Vero E6 cell cytotoxicity, dose response, cytotoxicity control for non-replicating M. tuberculosis project, secondary assay (AID 492998). The settings on record: series mostly up to 20 µM.
Regarding `CC(=O)Nc1cccc(-c2nc3ccccc3c(=O)o2)c1`, the molecule was classed as inactive.

Consider `CC(C)Cc1cc(C(=O)Nc2ccc(F)cc2F)no1`, for which the result was inactive.

For `CC(C)c1nnc(NC(=O)c2cc3cc(Br)ccc3oc2=O)s1`, the molecule was called inactive.

`CCCC(=O)Nc1cccc(-c2nc3ccccc3c(=O)o2)c1`: the call was inactive.

Turning to `O=C(Oc1ccc(/C=N/O)cc1)c1ccccc1Cl`, the result was inactive.

With `CN1C(=O)/C(=C/c2cccc(Cl)c2)Sc2ccc(C(=O)N3CCCC3)cc21`, the molecule was classed as inactive.

Turning to `O=C(NCCN1C(=O)S/C(=C\c2ccccc2F)C1=O)C1CCN(S(=O)(=O)c2cccs2)CC1`, the call was inactive.

On to `O=C(O)CCCCCN1C(=O)/C(=C\c2ccncc2)SC1=S`, for which the result was inactive.

Take `O=C(COC(=O)CCN1C(=O)/C(=C\C=C\c2ccccc2)SC1=S)Nc1cc(F)ccc1F`: the molecule was called inactive.

`O=C(CC1CC2CCC1C2)NCc1cccs1` (stereo unspecified): the molecule was classed as inactive.

With `CCOc1ccc(-c2cc(CCCC(=O)NCCC(C)C)no2)cc1`, the molecule was classed as inactive.

With `Cc1ccc(N2C(=O)CC(Sc3nccc(C)n3)C2=O)cc1` (stereo unspecified), the molecule was called inactive.

`Cc1cccc(C2=N/C(=C\c3cccnc3)C(=O)O2)c1`: the call was inactive.

As to `Cc1ccc(-c2noc(CCC(=O)Nc3cccc(C#N)c3)n2)cc1`, the result was inactive.

For the molecule `CCNc1nc(NC(C)(C)C)nc(N2CCCCC2)n1`, the call was inactive.

For `COc1cc(NC(=O)C/C(C)=N/NC(=O)c2cccs2)c(OC)cc1Cl`, the call was inactive.

With `O=C(OCC(=O)N1CCCc2ccccc21)c1ccc(S(=O)(=O)C(F)F)cc1`, the result was inactive.

Regarding `CCOC(=O)COc1ccc2c(c1)C(=O)CC(C)(c1cccnc1)O2` (stereo unspecified), the molecule was classed as inactive.

For the molecule `CC(/C=C/c1ccccc1)=N\NC(=O)c1ccc2c(c1)OCCO2`, the result was inactive.

Consider `Cc1occc1C(=O)N/N=C/c1ccc[nH]1`, for which the call was inactive.

As for `O=C(Oc1cccc2cccnc12)c1ccc2c(c1)OCCO2`, the call was inactive.

For `O=C(N/N=C/c1ccc[nH]1)c1ccc2c(c1)OCO2`, the molecule was classed as inactive.

On to `C/C(=N\NC(=O)c1cccs1)c1ccc2c(c1)OCO2`, for which the call was inactive.

Consider `O=C(N/N=C\c1ccccc1OCc1ccccc1)c1ccco1`, for which the outcome was inactive.

On to `COCCCn1c(=NC(=O)c2ccccc2)c(C#N)cc2c(=O)n3cccc(C)c3nc21`, for which the call was inactive.

With `CCOC(=O)COc1c(-c2ccc(OC)cc2)oc2ccccc2c1=O`, the result was inactive.

`O=C1CC(N2CCN(c3ccc(F)cc3)CC2)C(=O)N1Cc1ccccc1` (stereo unspecified): the molecule was called inactive.

Regarding `O=C1NCC(O)=C1C=Nc1ccccc1O`, the call was inactive.

On to `COC(=O)c1cccc(COC(=O)c2cc3ccccc3oc2=O)c1`, for which the molecule was classed as inactive.

With `CN(CCCCOc1ccc(F)cc1)Cc1ccccc1`, the outcome was inactive.

Regarding `O=C(Nc1ccn(Cc2ccccc2)n1)c1ccc(F)cc1`, the outcome was inactive.

As to `O=C(c1ccc([N+](=O)[O-])cc1[N+](=O)[O-])N1CCc2ccccc21`, the call was inactive.

As to `CCOC(=O)c1ccc(COC(=O)c2ccc(-c3nnc(-c4ccccc4)o3)cc2)o1`, the molecule was called inactive.

On to `CC(/C=C/c1cccc([N+](=O)[O-])c1)=N\NC(=O)c1ccncc1`, for which the call was inactive.

As for `NC(=O)C1(N2CCCCC2)CCN(C2CC(=O)N(CCc3ccccc3)C2=O)CC1` (stereo unspecified), the molecule was called inactive.

In the case of `COC(CNC(=O)c1ccc2c3c(onc13)-c1ccccc1C2=O)OC`, the call was inactive.

Consider `O=[N+]([O-])c1cc(N=Nc2ccc3ccccc3c2)ccc1O`, for which the result was inactive.

Regarding `CCCCCCOc1ccc(N2C(=O)CC(N3CCN(C(=O)c4ccco4)CC3)C2=O)cc1` (stereo unspecified), the outcome was inactive.

For `O=C(Oc1ccccc1)c1ccc(NC(=O)c2ccco2)cc1`, the molecule was called inactive.

On to `O=C(/C=C/Nc1ccccc1O)c1ccco1`, for which the molecule was classed as inactive.

As to `Nc1nnc(SCCCC(=O)c2ccc(Br)cc2)s1`, the molecule was classed as inactive.

With `CC(=O)c1c(C)n(C)c2ccc(OC(=O)c3ccco3)cc12`, the molecule was classed as inactive.

For the molecule `COc1cc(OC)cc(OC(=O)c2ccc3c(=O)n4c(nc3c2)CCC4)c1`, the call was inactive.

With `COc1ccc(N2C(=O)CC(Sc3nc4ccccc4s3)C2=O)cc1OC` (stereo unspecified), the outcome was inactive.

As to `COc1ccc(C(=O)CCS(=O)(=O)c2ccc(C)cc2)cc1OC`, the molecule was classed as inactive.

As for `O=C(N/N=C/C=C/c1ccccc1)c1cccs1`, the outcome was inactive.

On to `O=C1Nc2ccc(Br)cc2/C1=C/C(=O)c1ccc2c(c1)OCO2`, for which the outcome was inactive.

For `CCOC(=O)Cc1nc2cc(Cl)ccc2o1`, the call was inactive.

For the molecule `O=C1c2ccccc2CC1Sc1nnc(-c2ccncc2)o1` (stereo unspecified), the result was inactive.

In the case of `c1ccc(-c2nnc(SCc3nnc(-c4cccs4)o3)o2)cc1`, the call was inactive.

Turning to `CCn1cc(C(=O)O)c(=O)c2cc(F)c(N3CCN(C(=S)NC(=O)c4ccccc4)CC3)cc21`, the outcome was inactive.

For `O=C(COc1ccc(Cl)cc1)Nc1ccc(Cl)cn1`, the molecule was called inactive.

Turning to `COc1cccc(COC(=O)CCNC(=O)c2ccc(Cl)cc2)c1OC`, the result was inactive.

For the molecule `CC(/C=C/c1ccco1)=N\NC(=O)c1cccc(Cl)c1`, the molecule was called inactive.

With `CN(C)CC/C=C1/c2ccc(F)cc2Sc2ccc(Cl)cc21`, the molecule was classed as inactive.

In the case of `O=C(COC(=O)c1ccc(Cl)s1)c1ccc[nH]1`, the result was inactive.

Turning to `O=C(NC(=S)Nn1cnc2c(cnn2-c2ccccc2)c1=O)c1ccccc1`, the outcome was inactive.

Consider `CC(NC(=O)c1cc([N+](=O)[O-])cc([N+](=O)[O-])c1)c1ccc(-n2ccnc2)cc1` (stereo unspecified), for which the call was inactive.

For the molecule `Cc1cccc(C)c1NC(=O)c1sc(N)nc1-c1ccccc1`, the molecule was classed as inactive.

For `O=C(COC(=O)Cc1ccc(Br)cc1)Nc1ccc(N2CCOCC2)cc1`, the result was inactive.

As to `O=C(COC(=O)c1cc2ccccc2oc1=O)Nc1ccc(F)cc1F`, the molecule was classed as inactive.

For the molecule `Clc1ccc(OC2CCN(Cc3nc(CC4CC4)no3)CC2)cc1`, the result was inactive.

As for `CCOC(=O)CCSc1n[nH]c(=S)s1`, the molecule was called inactive.

In the case of `C(=C\c1ccccc1)/CSc1nc2ncccc2[nH]1`, the result was inactive.

For `CC(C)=CCN1CCN(Cc2cn(C(C)C)c3ccccc23)CC1CCO` (stereo unspecified), the outcome was inactive.

With `Cc1ccc(/C=C2\SC(N3CCCC3)=NC2=O)cc1`, the call was inactive.

As for `CC(C)N1C(=O)NC(=O)C2(Cc3cc([N+](=O)[O-])ccc3N(C)C2c2ccccc2)C1=O` (stereo unspecified), the molecule was called inactive.

As for `Cc1ccc(OCC(=O)Nc2ccc([N+](=O)[O-])cc2)cc1`, the outcome was inactive.

`Cc1ccc(NC(=O)COCC(=O)Nc2ccc(C)cc2)cc1`: the call was inactive.

As for `O=[N+]([O-])c1c(Nc2ccccn2)cc(Cl)c2nonc12`, the molecule was classed as inactive.

With `O=C(N/N=C/C=C/c1ccccc1[N+](=O)[O-])c1ccncc1`, the result was inactive.

Regarding `COc1cc(Cl)cc(/C=N/NC(N)=O)c1O`, the molecule was classed as inactive.

Consider `O=C(NNc1nc2ccccc2s1)Nc1ccc(F)cc1`, for which the result was inactive.

For `NC(N)=N/N=C/c1cccc([N+](=O)[O-])c1O`, the result was inactive.

For the molecule `O=C(N/N=C/c1cccc([N+](=O)[O-])c1O)c1cccs1`, the result was inactive.

Consider `CC1CCC/C(=C\Nc2ccc(C(=O)O)c(O)c2)C1=O` (stereo unspecified), for which the molecule was classed as inactive.

For the molecule `Oc1ccccc1Nc1nc(NCC2CCCO2)c2ccccc2n1` (stereo unspecified), the outcome was inactive.

Take `CCSc1nsc(NC(=O)Nc2ccc(F)cc2F)n1`: the outcome was inactive.

Turning to `Clc1ccc(OCCCCN2CCc3ccccc3C2)cc1`, the outcome was inactive.

With `COc1ccc(CCNc2cc(-c3ccccc3)nc3ncnn23)cc1`, the call was inactive.

On to `COc1ccc(CC(=O)Nc2nccs2)cc1OC`, for which the outcome was inactive.

As for `CCOC(=O)Cn1c(C)c(Br)c(=O)c2cccc(C)c21`, the result was inactive.

In the case of `FC(F)(F)c1nc(SCc2ccc(Cl)cc2Cl)n[nH]1`, the molecule was called inactive.

Turning to `CC1CCCN(CCC(=O)c2ccc(Br)cc2)C1` (stereo unspecified), the molecule was called inactive.

Take `CNc1nnc(Sc2ncccc2[N+](=O)[O-])s1`: the molecule was classed as inactive.

Take `CN(CC(=O)Nc1ccc(C#N)cc1)Cc1ccc(Cl)c(Cl)c1`: the result was inactive.

For `COC(=O)COc1ccc2c(=O)c(Oc3ccccc3)c(C)oc2c1`, the molecule was called inactive.

Consider `Cc1nn(C)cc1/C=N/NC(=O)c1sc2ccccc2c1Cl`, for which the molecule was called inactive.

As to `Cc1ccc(C(=O)N/N=C/c2cccc3ccccc23)cn1`, the outcome was inactive.

`Cc1[nH]nc2c1C(c1ccc(OC(=O)c3ccco3)cc1)C(C#N)=C(N)O2` (stereo unspecified): the call was inactive.

On to `CCC(=O)c1ccc(OCC(=O)OCC(=O)N2CCc3ccccc3C2)cc1`, for which the molecule was called inactive.

`O=C1NC(=O)C(=Cc2ccc(Oc3ccc([N+](=O)[O-])cc3)cc2)C(=O)N1`: the molecule was classed as inactive.

On to `COc1ccc(/C(=N/O)C(C)(C)NO)cc1`, for which the call was inactive.

`CO/N=C/CC(=O)c1ccc(OC)cc1`: the molecule was classed as inactive.

Consider `C/C(=N/Nc1ccnc2cc(Cl)ccc12)c1ccc(N)cc1`, for which the outcome was inactive.

With `CCC(C)(C)c1ccc(OCC(=O)Nc2ccncc2)cc1`, the result was inactive.

Take `O=C(Nc1nnc(-c2ccc(Cl)cc2)o1)c1cccc(N2C(=O)CCC2=O)c1`: the call was inactive.

Consider `O=C(Nc1nnc(-c2ccc(Cl)cc2)o1)c1nc2ccccc2s1`, for which the result was inactive.

As to `O=C(Nc1nnc(-c2ccc(Cl)cc2)o1)C1=COCCO1`, the call was inactive.

As to `O=C(COc1ccccc1)Nc1nnc(-c2ccc(Cl)cc2)o1`, the outcome was inactive.

As for `COC(=O)COc1cccc(/C=N/NC(=O)CCSc2ccccc2)c1`, the result was inactive.

Regarding `Cc1ccc(-c2cc(C(F)(F)F)n3nc(C(=O)NCCCn4ccnc4)cc3n2)cc1C`, the outcome was inactive.

As to `CCc1cc2c(=O)n(C(C)C(=O)OC3CCCCC3)cnc2s1` (stereo unspecified), the call was inactive.

As to `CCCCn1c(O)c(/C=C2/C=CC=N2)c(=O)[nH]c1=O`, the outcome was inactive.

Turning to `N=C1/C(=C\c2coc3ccccc3c2=O)C(=O)N=C2SC=CN12`, the molecule was called inactive.

Take `CCOC(=O)C1CCN(c2nc3cc(OC)ccc3cc2C#N)CC1`: the molecule was called inactive.

Regarding `COC(=O)c1cccc(NC(=O)COc2cccc([N+](=O)[O-])c2)c1`, the result was inactive.

As to `O=C(NNC1CC(=O)N(c2ccccc2)C1=O)c1ccco1` (stereo unspecified), the molecule was classed as inactive.

In the case of `COC(=O)c1ccc(Cn2cc(C(F)(F)F)cc([N+](=O)[O-])c2=O)cc1`, the outcome was inactive.

As to `O=C(CC1CCCCC1)NCc1ccccc1`, the molecule was classed as inactive.

On to `Cc1nnc(N/N=C/c2ccc(-c3ccccc3F)o2)n1N`, for which the outcome was inactive.

Turning to `COC(=O)CCn1c(C)cc(C(=O)COc2ccccc2C(N)=O)c1C`, the result was inactive.

For `Clc1ccc2c(N3CCCC3)ccnc2c1`, the outcome was inactive.

`Fc1ccc(-c2nn(-c3ccccc3)cc2CNCc2ccccc2)cc1`: the molecule was classed as inactive.

`O=c1oc(-c2cccs2)nc2c1cnn2-c1ccccc1`: the call was inactive.

Regarding `CSc1ccccc1C(=O)NCc1ccc(S(N)(=O)=O)cc1`, the result was inactive.
